The structures appear in SMILES notation. The campaign covered roughly 310,000 compounds. About 14,000 (4.5%) showed an effect of 50% or more. The effect is printed as a negative number. For the sample, strong results were picked, then their nearest neighbours and some compounds at random.
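Also: peak tail current of the secondary pulse compared with the same well before compound.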

This experiment deals with human ether-à-go-go-related gene (hERG) potassium channel (human, UniProt Q12809). The experiment can be described thus: primary screen, population patch clamp on CHO cells stably expressing hERG; higher = less effect of the substance.
Chain of human ether-à-go-go-related gene (hERG) potassium channel (Q12809 whole entry, looked up): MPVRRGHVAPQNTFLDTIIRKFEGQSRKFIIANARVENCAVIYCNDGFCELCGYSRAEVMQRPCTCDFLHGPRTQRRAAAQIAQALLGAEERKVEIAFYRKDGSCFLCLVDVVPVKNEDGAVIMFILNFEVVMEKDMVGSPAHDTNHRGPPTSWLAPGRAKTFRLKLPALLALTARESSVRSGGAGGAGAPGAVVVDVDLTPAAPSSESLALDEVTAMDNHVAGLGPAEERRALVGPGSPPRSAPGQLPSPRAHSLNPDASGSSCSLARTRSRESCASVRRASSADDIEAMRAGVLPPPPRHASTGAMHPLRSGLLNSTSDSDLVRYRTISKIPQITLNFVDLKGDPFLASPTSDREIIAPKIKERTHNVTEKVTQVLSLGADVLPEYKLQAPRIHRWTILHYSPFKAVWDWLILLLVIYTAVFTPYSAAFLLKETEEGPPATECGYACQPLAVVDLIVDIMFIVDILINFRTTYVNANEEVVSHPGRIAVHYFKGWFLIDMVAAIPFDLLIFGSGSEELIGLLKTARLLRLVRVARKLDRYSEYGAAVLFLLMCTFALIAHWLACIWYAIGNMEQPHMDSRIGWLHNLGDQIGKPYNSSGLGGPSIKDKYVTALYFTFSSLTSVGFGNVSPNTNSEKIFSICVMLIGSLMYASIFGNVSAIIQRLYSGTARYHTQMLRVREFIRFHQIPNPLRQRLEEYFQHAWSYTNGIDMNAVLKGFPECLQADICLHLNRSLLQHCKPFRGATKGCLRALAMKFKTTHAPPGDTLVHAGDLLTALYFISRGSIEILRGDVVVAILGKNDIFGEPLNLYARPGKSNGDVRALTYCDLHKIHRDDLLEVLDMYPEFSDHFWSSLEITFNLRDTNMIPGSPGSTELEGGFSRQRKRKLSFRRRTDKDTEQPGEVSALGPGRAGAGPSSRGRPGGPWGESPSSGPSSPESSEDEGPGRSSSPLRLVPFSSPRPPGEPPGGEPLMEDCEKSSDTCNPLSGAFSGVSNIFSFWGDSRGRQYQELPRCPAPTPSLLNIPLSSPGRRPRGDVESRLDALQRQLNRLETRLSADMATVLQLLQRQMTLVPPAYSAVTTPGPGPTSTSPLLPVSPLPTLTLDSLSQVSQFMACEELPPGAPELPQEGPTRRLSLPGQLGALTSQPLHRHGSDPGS
Consider `Cn1cc(P(=S)(N2CCOCC2)N2CCOCC2)cc1P(=O)(N1CCOCC1)N1CCOCC1`, for which the “hERG current change (%, negative = inhibition) at 10uM” value was found to be 7.36%.
With `N#Cc1ccccc1/C=N/Nc1nc(-c2ccccc2)c2cc(Br)ccc2n1`, the “hERG current change (%, negative = inhibition) at 10uM” value is -67.4%.
The same measure for `Cl.OC(CN1CCN(Cc2ccccc2)CC1)c1ccc(F)cc1` (stereo not shown): -67.9%.
As for `O=C(NC(=S)N(Cc1ccccc1)Cc1ccccc1)C1CCCCC1`, the “hERG current change (%, negative = inhibition) at 10uM” value is listed as 12.6%.
On to `CCOc1ccc(-c2nnn(CC(=O)N3CCCC3)n2)cc1OCC`, for which the “hERG current change (%, negative = inhibition) at 10uM” value is listed as 13.8%.
The figure for `Nc1c2c(nc3ccn(-c4ccccc4)c(=O)c13)CCCCC2` is -58.8%; for `CC1(C)C2CCC1(C)C(OC(=O)CCn1ccnc1)C2` (stereo not shown) it is -25.5%; for `O=C(NCc1ccc(Cl)cc1)C1=Cc2cc(Cl)ccc2OC1` it is -10.2%.
The figure for `CCc1ccc2oc(C(=O)N3CCN(c4ccccc4OC)CC3)cc(=O)c2c1` is -68.7%; for `CCCNC(=O)C1CCN(c2cc(-c3ccccc3)nc3ncnn23)CC1` it is -75.8%.
The same measure for `CCOC(=O)c1ccc(NC(=S)N(CCN(C)C)Cc2cccs2)cc1`: -9.16%; for `CN1CCc2c(n(CC(O)CN(CCO)CCO)c3ccccc23)C1=O.Cl` (stereo not shown): 6.94%.
Consider `CCOC(=O)c1c(CSc2ccccc2)n(C)c2cc(Br)c(OC)c(O)c12`, for which the “hERG current change (%, negative = inhibition) at 10uM” value is 16.2%.
The same measure for `CC1=C[C@H]2OC(=O)[C@@H](C)[C@H]2C[C@@H]2[C@H]1C[C@@H](O)[C@@]2(C)O`: 6.22%; for `CC1CC(C)CN(C(=O)c2cc(-c3ccccn3)nc3ccccc23)C1` (stereo not shown): -6.19%.
As for `CCC(=O)/C=C1/Sc2ccccc2N1CC`, the “hERG current change (%, negative = inhibition) at 10uM” value is reported as 7.66%.
The same measure for `Cc1ccc(SCCN2CCN(Cc3ccccc3)CC2)cc1.O=C(O)C(=O)O`: -37%.
For `CC1CCCCN1CCCn1c(=S)[nH]c2ccccc2c1=O` (stereo not shown), the “hERG current change (%, negative = inhibition) at 10uM” value is -46.4%.
The same measure for `COc1ccc(NC(=O)CSc2nnc(CNC(=O)c3ccco3)o2)cc1`: 11.8%; for `CCOc1cc2c(cc1OC)C(NC(=O)C(F)(F)F)CC2=O` (stereo not shown): -0.243%.
The same measure for `CCOC(=O)Cn1c(=O)c2c(nc(N3CCOCC3)n2C)n(C)c1=O`: -4.47%.
The same measure for `O=C(Nc1cccc(C(=O)N2CCCCCC2)c1)c1ccco1`: -14.5%; for `COc1cccc(N2CCN(CC(=O)Nc3ccccc3C(=O)NCc3ccccc3)CC2)c1`: -60.9%; for `COc1ccc(-c2ccc(NS(=O)(=O)c3cc([N+](=O)[O-])ccc3C)cc2)nn1`: -25.5%.
As for `CC(=O)N1CCN(c2ccc(Nc3ncnc4c3oc3ccccc34)cc2)CC1.Cl`, the “hERG current change (%, negative = inhibition) at 10uM” value was -65.9%.
`COc1ccccc1C(=O)Nc1ccc2c(c1)CCCN2C(=O)c1ccccc1`: the “hERG current change (%, negative = inhibition) at 10uM” value was -39.8%.
The same measure for `Cc1[nH]n(-c2ccc([N+](=O)[O-])cc2)c(=O)c1C=NCCc1c(C)[nH]c2ccccc12`: 1.38%; for `COc1cccc(-c2ccc3ncnc(NCc4cccc(C)c4)c3c2)c1`: -0.57%; for `COc1ccc(C(=O)NCCCN2CCOCC2)cc1`: -1.82%.
For `CN(C/C=C/c1ccccc1[N+](=O)[O-])Cc1ccccc1`, the “hERG current change (%, negative = inhibition) at 10uM” value is given as -46%.
The figure for `Cc1ccc(-n2ncc3c2CC(C)(C)CC3NC(=O)c2cc[n+]([O-])cc2)cc1` (stereo not shown) is -75.4%; for `NS(=O)(=O)c1ccc(NC(=O)CN2CCCN(S(=O)(=O)c3ccc(F)cc3)CC2)cc1` it is -17.9%.
On to `O=C(CN1CCN(c2ccccn2)CC1)Nc1ccccc1Br`, for which the “hERG current change (%, negative = inhibition) at 10uM” value is on record as -31.6%.
The same measure for `COC(=O)c1ccccc1NC(=O)COC(=O)c1cccnc1`: 6.42%.
The same measure for `Cc1cccc(C(=O)NC(C)c2ccc(-n3ccnc3)cc2)c1C` (stereo not shown): -42.2%; for `O=C1NC(=O)N(c2ccc(Cl)cc2)C(=O)/C1=C\c1ccc(Sc2nc3ccccc3[nH]2)o1`: -65.6%.
The same measure for `CC1(C)CC(=O)C2=C(C1)N(CCN1CCOCC1)C1=C(C(=O)CC(C)(C)C1)C2c1cccc(F)c1`: -33.5%.
Consider `CCCn1c(SCC(=O)Nc2ccccc2-c2ccccc2)nnc1-c1ccoc1C`, for which the “hERG current change (%, negative = inhibition) at 10uM” value amounted to -26%.
The figure for `CCc1ccc2oc(C(=O)N3CCN(c4ccc(OC)cc4)CC3)cc(=O)c2c1` is -36.7%.
The figure for `O=C(CCCSc1nc2ccccc2[nH]1)NCc1ccccc1` is -23.9%; for `CCOC(=O)c1cnc(Nc2ccc(OCC)cc2)nc1C` it is 12.6%.
In the case of `Cn1c(-c2ccccc2)c[n+]2c1CCCCC2.[Br-]`, the “hERG current change (%, negative = inhibition) at 10uM” value was -0.399%.
The same measure for `CN(C)CCCN(C(=O)CCc1ccccc1)c1nc2ccc(Br)cc2s1.Cl`: -3.24%; for `CCc1ccc(-c2nc(CSCC(=O)N3CCN(c4ncccn4)CC3)c(C)o2)cc1`: -23.6%.
Consider `Cc1cccc(CCNC(=O)CCS(=O)(=O)c2ccc(Br)cc2)c1`, for which the “hERG current change (%, negative = inhibition) at 10uM” value is given as 8.8%.
The same measure for `O=C1N(CCCCN2C(=O)C3(OCCO3)c3ccccc32)c2ccccc2C12OCCO2`: 6.9%; for `CC(=O)c1cccc(NC(=S)NC(=O)c2ccc(C)cc2)c1`: 22.4%.
The figure for `Cc1ccc(C(C(=O)NC2CCCC2)N(Cc2ccc3c(c2)OCO3)C(=O)c2snc(C(N)=O)c2N)cc1` (stereo not shown) is 10.7%.
For `Cn1cnc([N+](=O)[O-])c1Sc1ccc(Br)cc1`, the “hERG current change (%, negative = inhibition) at 10uM” value came out at -20%.
The figure for `COc1cccc(CNC(=O)CCC(=O)n2ncc3cc(C)ccc32)c1OC` is 3.67%.
Turning to `O=C(c1ccc(N2C(=O)CCC2=O)cc1)N1CCOCC1`, the “hERG current change (%, negative = inhibition) at 10uM” value was 7.4%.
The same measure for `Cc1ccc(S(=O)(=O)NCc2ccco2)c(C)c1C`: -4.4%.
The same measure for `CC(=O)c1ccc(S(=O)(=O)N2CCN(C(=O)CSc3ccc(F)cc3)CC2)cc1`: 11.7%; for `CC(NC(=O)CCNS(=O)(=O)c1cccc2nsnc12)c1ccccc1` (stereo not shown): -8.74%.
The figure for `NC(=O)c1sc2cc(C(F)(F)F)cnc2c1-c1ccccc1` is 15.5%; for `Cc1ccc(-c2nc(C#N)c(NCCCn3ccnc3)o2)cc1` it is -21.9%; for `N#Cc1ccc(OCC(O)CN2CCN(c3ncc(C(F)(F)F)cc3Cl)CC2)cc1` (stereo not shown) it is -74.6%.
Take `c1ccc2c(c1)nc(NCc1ccc3c(c1)OCO3)n2CCN1CCOCC1`: the “hERG current change (%, negative = inhibition) at 10uM” value was -66.8%.
The same measure for `CC1=C[C@@H](C)[C@@H](c2ccc(C(F)(F)F)cc2)OC1=O`: 7.01%; for `CCCCC1(c2ccc(F)cc2)NC(=O)N(CC(=O)N2CCN(C(=O)c3ccco3)CC2)C1=O` (stereo not shown): -52.6%.
The same measure for `CCC1CCCCN1CCCNC(=O)C1CCN(c2nnc(-n3cccc3)s2)CC1` (stereo not shown): -18.7%.
The same measure for `CCOC(=O)CSc1nnc(-c2c[nH]c3ccccc23)n1CC`: -10.3%; for `COc1cc(C(=O)Nc2nc3ccccc3[nH]2)ccc1OC(F)F`: 18%; for `COCCn1c(C)cc(C(=O)COC(=O)c2ccc(-n3nc(C)cc3C)cc2)c1C`: 2.16%.
As for `NC(=O)CSc1nc2cc([N+](=O)[O-])ccc2n1-c1cccc(C(F)(F)F)c1`, the “hERG current change (%, negative = inhibition) at 10uM” value is reported as -69.9%.
The same measure for `COc1ccccc1-n1cnnc1SCc1csc(-c2ccccc2)n1`: -20.9%; for `Cc1ccc(C2Nc3ccccc3C(=O)N2Cc2ccco2)cc1` (stereo not shown): -32.5%; for `CC(C)(C)C(=O)Nc1ccc2c(c1)OCCOCCOc1cc(NC(=O)C(C)(C)C)ccc1OCCOCCO2`: -65.5%.
The figure for `Cc1oc(-c2ccc3ccccc3c2)nc1CN(C)C(C)c1ccncn1` (stereo not shown) is -49.8%; for `COCCn1c(=O)c2c(nc3n2CC(C)CN3Cc2ccccc2)n(C)c1=O` (stereo not shown) it is -47.6%; for `NS(=O)(=O)c1ccc2nc(NC(=O)Nc3ccc(F)cc3)sc2c1` it is 6.61%.
Consider `Cc1ccc(/C=N/N2CCN(Cc3cccc4ccccc34)CC2)s1`, for which the “hERG current change (%, negative = inhibition) at 10uM” value came to -3.05%.
Regarding `O=C(Nc1ccccc1-c1ccccc1)NC1CC2CCCC(C1)N2Cc1ccc(F)cc1` (stereo not shown), the “hERG current change (%, negative = inhibition) at 10uM” value is reported as -66.4%.
The figure for `COc1ccc(C(=O)NC(=S)N(CCC(C)C)c2c(N)n(Cc3ccccc3)c(=O)[nH]c2=O)cc1` is -5.8%; for `CCOc1ccc2nc(N3CCC(C(=O)N4CCN(c5ncccn5)CC4)CC3)sc2c1` it is -13.4%; for `COc1ccc(Nc2ccc(Nc3ccc(OC)cc3)nn2)cc1` it is 18.6%.
As to `Oc1sc(C=Nc2ccccc2)c2ccccc12`, the “hERG current change (%, negative = inhibition) at 10uM” value worked out at 7.99%.
The figure for `CCCc1cc(-n2ccnc2C)n2c(nc3ccccc32)c1C#N` is 0.616%.
Take `Cc1ccc(CNS(=O)(=O)c2cc3c(cc2C)NC(=O)CO3)cc1`: the “hERG current change (%, negative = inhibition) at 10uM” value is reported as -39.8%.
The figure for `Cc1ccc(N2CCN(C(=O)C3CCCN(c4ncnc5c4nc4n5CCCCC4)C3)CC2)c(C)c1` (stereo not shown) is -7.35%; for `CC(=O)N=c1scc(-c2ccccc2)n1-c1cccc(O)c1` it is 7.32%.
The same measure for `COc1ccc(Cl)cc1NC(=O)CN1CCN(S(=O)(=O)c2ccc(F)cc2)CC1`: -43.8%.
The figure for `COc1cccc(CN2CCN(Cc3cccc(Br)c3)CC2)c1OC.O=C(O)C(=O)O` is -21.2%; for `O=C(c1cc(-c2ccc(Cl)s2)nc2ccccc12)N1CCCC1` it is 4.92%.
In the case of `CCCCCCn1c(N2CCCC2)nc2c1c(=O)n(C)c(=O)n2C`, the “hERG current change (%, negative = inhibition) at 10uM” value is on record as -1.96%.
The figure for `CCC[N+](CC#Cc1ccccc1)(CCC)CC(=O)c1ccc(Cl)cc1` is -67.4%; for `CC(C)c1ccccc1NC(=O)COC(=O)Cc1c[nH]c2ccccc12` it is 7.28%; for `COc1ccccc1NC(=O)CN1CCN(CC(=O)Nc2ccc(S(N)(=O)=O)cc2)CC1` it is -27.8%.
The same measure for `Cc1ccc2[nH]c(-c3cccc(N)c3)cc2c1`: 18.4%; for `COc1cccc(C(=O)Nc2ccc(NC(=O)Cc3ccccc3)cc2)c1`: -24.1%.
The same measure for `CN1C(C(=O)NCc2ccccc2)CC2Cn3c(nc4cc(Cl)c(Cl)cc43)C21` (stereo not shown): -65.6%; for `CCOC(=O)C1C(=O)NC(c2ccccc2)=NC1c1ccc(OC)cc1` (stereo not shown): -12.2%; for `CC(C)CNC(=O)CSc1n[nH]c(=O)n1CCc1ccccc1`: 22.1%.
As to `O=C(NCCN1CCN(C(=O)c2cccc(Br)c2)CC1)C(=O)NCc1ccccc1`, the “hERG current change (%, negative = inhibition) at 10uM” value is -70%.

The record behind these values is paper PMC4336329 (PLoS ONE, 2015).
